Key:
Assay in all cases: log2 ratio of Biotin-Ahx-Ub-VS probe labelling (fragment/DMSO); higher = less target engagement (more negative = stronger competition), active = hit call of the paper (q ≤ 0.05, log2 ratio ≤ -1)
Conditions in all cases: compound concentration: 200 uM; treatment time: 3 h
[1] = target: USP34 (UniProt Q70CQ2)
In short: (§1)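 Labelling with Biotin-Ahx-Ub-VS (0.5 µM final, 1 h) followed a 3 h triplicate treatment of HEK293T lysate (495 µg per sample, Tris/CHAPS/IGEPAL buffer with protease inhibitors) with fragment at 200 µM or vehicle. Labelled DUBs were NeutrAvidin-enriched, digested with LysC and trypsin, and run by diaPASEF LC-MS/MS. The values, average log2 fragment/vehicle ratios by unpaired t-test, come from global-median-normalised Spectronaut label-free quantities. Proteins with ≥2 unique peptides were used.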

[2] = target: T1, USP36 (UniProt Q9P275)
T1 sequence (whole entry): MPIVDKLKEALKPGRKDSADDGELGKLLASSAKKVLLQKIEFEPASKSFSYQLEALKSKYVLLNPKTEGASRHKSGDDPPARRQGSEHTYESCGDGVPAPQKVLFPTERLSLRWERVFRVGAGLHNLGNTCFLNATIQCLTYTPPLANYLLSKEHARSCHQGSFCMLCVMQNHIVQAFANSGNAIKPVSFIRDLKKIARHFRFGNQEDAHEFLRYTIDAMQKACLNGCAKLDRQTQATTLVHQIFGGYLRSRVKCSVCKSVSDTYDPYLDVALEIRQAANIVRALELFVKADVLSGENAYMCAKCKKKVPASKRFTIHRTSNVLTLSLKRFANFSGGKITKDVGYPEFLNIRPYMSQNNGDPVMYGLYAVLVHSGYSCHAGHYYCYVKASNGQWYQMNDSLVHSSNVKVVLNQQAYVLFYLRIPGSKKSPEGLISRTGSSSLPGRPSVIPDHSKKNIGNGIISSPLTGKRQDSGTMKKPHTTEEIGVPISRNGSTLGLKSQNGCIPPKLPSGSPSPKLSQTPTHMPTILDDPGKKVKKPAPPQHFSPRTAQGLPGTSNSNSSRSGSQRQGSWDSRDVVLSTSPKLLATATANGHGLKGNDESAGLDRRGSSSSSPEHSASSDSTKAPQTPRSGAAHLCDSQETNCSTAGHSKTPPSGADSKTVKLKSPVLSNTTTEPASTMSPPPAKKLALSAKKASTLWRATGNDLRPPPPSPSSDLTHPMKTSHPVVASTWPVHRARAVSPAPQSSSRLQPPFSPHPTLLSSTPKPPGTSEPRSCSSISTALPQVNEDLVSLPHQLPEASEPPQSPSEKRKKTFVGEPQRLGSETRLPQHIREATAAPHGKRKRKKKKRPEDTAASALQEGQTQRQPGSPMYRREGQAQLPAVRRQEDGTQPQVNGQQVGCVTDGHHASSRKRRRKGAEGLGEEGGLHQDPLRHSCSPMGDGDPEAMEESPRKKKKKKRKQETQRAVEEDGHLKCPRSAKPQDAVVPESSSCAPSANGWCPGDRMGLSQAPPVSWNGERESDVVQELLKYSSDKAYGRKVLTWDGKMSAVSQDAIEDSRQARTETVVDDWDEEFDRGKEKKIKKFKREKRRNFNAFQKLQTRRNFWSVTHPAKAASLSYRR
In short: as §1

[3] = target: T2, USP38 (UniProt Q8NB14)
T2 sequence (whole entry): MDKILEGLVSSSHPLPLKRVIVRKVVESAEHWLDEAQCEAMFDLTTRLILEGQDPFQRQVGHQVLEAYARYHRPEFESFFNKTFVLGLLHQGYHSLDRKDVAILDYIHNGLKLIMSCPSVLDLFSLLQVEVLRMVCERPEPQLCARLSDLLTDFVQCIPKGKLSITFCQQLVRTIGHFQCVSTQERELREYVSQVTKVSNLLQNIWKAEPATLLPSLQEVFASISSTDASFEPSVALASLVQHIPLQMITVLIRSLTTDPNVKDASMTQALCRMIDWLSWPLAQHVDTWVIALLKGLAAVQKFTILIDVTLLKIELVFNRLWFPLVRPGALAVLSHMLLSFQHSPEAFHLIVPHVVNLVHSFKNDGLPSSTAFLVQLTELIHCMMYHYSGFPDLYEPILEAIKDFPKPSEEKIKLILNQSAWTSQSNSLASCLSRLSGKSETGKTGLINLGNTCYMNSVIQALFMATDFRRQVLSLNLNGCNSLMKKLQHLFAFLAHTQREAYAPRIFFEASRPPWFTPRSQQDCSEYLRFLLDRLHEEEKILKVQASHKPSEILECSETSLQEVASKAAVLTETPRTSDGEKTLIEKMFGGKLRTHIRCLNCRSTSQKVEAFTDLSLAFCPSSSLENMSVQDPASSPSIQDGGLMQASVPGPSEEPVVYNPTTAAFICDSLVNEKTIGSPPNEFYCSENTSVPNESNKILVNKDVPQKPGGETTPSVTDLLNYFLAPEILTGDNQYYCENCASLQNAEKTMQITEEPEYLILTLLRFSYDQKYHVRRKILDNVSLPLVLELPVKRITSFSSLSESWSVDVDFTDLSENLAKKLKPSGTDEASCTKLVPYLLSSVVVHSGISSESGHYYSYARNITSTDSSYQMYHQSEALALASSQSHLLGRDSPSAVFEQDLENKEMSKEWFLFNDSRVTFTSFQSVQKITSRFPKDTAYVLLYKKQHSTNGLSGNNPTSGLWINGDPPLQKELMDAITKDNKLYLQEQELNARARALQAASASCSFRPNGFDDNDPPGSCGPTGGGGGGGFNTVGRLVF
In short: as §1

[4] = target: T3, USP39 (UniProt Q53GS9)
T3 sequence (whole entry): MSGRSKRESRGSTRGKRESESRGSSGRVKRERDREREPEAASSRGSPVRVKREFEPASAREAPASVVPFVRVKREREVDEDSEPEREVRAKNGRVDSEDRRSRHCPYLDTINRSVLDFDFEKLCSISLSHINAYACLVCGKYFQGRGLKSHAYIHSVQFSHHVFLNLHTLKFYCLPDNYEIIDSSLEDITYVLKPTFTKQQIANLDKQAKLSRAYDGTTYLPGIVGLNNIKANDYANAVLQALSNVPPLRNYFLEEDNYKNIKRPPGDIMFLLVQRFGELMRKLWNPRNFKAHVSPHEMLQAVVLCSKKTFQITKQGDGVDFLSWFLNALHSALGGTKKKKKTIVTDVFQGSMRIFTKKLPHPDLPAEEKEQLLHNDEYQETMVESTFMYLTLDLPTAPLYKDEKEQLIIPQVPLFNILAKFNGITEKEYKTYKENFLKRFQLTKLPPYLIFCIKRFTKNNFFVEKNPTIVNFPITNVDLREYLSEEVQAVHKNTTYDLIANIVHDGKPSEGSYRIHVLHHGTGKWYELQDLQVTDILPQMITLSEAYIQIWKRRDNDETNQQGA
In short: as §1

[5] = target: T4, USP4 (UniProt Q13107)
T4 sequence (whole entry): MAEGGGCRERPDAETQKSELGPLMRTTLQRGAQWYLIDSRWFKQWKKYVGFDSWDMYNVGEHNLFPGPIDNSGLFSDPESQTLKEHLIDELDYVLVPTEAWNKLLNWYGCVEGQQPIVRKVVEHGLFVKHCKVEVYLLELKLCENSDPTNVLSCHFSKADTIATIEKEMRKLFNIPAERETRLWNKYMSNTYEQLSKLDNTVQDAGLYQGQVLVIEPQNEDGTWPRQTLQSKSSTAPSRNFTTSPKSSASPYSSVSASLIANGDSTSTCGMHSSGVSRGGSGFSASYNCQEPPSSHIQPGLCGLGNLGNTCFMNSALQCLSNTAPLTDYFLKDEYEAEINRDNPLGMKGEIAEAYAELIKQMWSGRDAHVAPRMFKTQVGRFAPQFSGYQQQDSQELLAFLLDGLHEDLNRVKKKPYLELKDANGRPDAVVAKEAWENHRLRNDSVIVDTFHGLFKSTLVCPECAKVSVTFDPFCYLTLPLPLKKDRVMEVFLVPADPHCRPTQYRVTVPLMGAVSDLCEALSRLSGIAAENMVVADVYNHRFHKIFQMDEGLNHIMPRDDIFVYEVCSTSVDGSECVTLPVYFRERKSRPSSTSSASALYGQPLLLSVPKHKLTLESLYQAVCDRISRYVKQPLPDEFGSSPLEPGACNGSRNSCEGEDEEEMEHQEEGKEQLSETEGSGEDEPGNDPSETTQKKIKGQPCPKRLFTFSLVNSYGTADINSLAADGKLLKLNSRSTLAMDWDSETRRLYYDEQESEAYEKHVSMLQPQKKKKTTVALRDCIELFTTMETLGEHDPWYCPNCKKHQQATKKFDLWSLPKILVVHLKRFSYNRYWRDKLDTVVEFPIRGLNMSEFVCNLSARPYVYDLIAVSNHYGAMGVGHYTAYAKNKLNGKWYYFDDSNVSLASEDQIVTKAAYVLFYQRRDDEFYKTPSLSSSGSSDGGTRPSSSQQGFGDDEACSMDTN
In short: as §1

Measured: log2 ratio of Biotin-Ahx-Ub-VS probe labelling

Chain of USP34 (Q70CQ2 whole entry, the tested form may be a part): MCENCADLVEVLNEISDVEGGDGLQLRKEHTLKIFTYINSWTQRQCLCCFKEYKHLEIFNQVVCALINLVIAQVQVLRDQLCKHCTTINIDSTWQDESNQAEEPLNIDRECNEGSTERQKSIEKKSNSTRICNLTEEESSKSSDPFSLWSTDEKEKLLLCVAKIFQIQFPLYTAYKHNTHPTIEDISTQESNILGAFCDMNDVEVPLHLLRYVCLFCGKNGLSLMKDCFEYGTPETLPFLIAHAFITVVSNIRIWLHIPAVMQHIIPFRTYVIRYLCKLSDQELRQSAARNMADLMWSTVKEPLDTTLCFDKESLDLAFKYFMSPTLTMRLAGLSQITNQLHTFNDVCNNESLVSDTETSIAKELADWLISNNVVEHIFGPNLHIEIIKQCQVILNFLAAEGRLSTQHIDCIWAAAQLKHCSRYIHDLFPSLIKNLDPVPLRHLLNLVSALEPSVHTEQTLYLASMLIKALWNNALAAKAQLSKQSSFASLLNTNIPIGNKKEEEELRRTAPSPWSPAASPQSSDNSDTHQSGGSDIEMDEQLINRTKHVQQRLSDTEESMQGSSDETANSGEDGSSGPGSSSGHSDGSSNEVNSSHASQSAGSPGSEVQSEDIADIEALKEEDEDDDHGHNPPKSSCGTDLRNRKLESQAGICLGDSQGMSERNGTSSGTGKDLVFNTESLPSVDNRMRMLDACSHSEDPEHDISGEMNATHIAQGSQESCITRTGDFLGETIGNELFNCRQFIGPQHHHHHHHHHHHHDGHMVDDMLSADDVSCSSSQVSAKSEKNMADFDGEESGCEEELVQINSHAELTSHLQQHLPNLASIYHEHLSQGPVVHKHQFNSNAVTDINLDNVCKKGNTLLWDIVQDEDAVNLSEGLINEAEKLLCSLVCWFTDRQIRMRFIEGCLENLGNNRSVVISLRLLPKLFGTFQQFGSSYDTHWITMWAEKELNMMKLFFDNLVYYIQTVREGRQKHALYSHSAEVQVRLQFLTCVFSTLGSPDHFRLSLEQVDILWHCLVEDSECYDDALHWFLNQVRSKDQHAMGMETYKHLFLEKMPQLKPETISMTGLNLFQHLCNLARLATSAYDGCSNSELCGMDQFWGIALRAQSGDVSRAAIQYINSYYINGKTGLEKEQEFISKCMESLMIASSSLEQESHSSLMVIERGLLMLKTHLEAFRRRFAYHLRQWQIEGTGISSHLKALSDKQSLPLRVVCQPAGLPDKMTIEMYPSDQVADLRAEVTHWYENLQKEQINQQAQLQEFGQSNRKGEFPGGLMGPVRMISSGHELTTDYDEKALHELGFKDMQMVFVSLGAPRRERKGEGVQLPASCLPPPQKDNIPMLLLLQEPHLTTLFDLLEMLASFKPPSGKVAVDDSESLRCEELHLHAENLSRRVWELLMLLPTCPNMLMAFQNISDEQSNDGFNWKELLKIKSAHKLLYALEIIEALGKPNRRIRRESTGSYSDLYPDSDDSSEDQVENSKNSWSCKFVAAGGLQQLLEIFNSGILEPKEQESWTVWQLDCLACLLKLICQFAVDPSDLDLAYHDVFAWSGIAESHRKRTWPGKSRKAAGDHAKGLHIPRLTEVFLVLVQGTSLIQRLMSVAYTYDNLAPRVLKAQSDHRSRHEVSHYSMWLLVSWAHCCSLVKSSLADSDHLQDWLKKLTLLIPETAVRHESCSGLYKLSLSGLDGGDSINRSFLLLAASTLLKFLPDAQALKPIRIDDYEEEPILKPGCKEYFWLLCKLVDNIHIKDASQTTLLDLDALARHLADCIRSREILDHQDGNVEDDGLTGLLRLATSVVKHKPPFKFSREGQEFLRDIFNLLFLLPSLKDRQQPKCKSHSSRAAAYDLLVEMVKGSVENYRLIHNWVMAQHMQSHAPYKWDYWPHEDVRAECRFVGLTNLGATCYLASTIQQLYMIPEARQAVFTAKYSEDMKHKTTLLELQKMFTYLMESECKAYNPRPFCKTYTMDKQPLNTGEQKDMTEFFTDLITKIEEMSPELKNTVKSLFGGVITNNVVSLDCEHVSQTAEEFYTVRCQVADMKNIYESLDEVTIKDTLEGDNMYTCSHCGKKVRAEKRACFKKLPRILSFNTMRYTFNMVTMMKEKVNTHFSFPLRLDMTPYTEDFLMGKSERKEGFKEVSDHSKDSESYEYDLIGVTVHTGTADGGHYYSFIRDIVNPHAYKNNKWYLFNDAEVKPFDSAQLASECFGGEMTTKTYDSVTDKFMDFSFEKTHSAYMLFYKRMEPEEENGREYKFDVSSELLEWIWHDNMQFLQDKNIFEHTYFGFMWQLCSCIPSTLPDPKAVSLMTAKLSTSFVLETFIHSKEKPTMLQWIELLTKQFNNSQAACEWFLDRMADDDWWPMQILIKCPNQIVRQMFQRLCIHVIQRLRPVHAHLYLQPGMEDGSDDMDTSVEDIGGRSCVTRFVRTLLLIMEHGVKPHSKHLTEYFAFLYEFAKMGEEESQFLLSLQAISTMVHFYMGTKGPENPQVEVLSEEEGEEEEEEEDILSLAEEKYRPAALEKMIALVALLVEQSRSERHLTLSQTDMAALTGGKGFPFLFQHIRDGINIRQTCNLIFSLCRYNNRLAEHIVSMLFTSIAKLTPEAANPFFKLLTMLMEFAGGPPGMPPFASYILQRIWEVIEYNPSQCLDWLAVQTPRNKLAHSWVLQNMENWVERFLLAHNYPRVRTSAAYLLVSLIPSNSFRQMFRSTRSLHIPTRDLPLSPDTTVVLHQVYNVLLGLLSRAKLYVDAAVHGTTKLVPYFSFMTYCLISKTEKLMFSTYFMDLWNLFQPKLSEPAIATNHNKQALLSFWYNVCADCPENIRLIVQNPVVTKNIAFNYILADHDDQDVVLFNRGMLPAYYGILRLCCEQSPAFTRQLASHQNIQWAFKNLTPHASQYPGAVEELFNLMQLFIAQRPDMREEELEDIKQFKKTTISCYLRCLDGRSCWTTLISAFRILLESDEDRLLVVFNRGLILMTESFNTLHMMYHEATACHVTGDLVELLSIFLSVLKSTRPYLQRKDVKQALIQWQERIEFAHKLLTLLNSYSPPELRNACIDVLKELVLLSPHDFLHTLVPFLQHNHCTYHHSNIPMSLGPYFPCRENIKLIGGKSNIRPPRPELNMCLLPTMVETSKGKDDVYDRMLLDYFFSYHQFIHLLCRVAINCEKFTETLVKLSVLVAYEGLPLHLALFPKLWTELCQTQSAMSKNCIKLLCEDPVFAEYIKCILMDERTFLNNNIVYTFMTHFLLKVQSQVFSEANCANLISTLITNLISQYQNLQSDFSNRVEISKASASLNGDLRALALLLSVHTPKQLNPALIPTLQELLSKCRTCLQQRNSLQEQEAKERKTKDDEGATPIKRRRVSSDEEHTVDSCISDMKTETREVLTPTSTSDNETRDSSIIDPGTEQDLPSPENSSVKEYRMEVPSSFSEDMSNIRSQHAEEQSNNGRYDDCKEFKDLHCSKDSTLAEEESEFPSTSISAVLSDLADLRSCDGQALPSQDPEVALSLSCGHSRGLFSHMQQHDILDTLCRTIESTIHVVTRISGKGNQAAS

O=C(CCl)NCc1noc(C2CC2)n1
inactive: [1] -0.18 | [2] -0.144 | [3] -0.0158 | [4] 0.182 | [5] 0.00316
